What all share (test): DAPPL (digital affinity profiling via proximity ligation, sequencing); 10 mM Tris-HCl pH 7.5, 50 mM NaCl, 1 mM DTT, 4% glycerol, room temperature, 30 min; GST-TFs on glutathione beads, 16-mer random dsDNA library, 0.1% formaldehyde crosslink after washing; high values mean tight binding
Details in all cases: protein: recombinant; tags: N-terminal GST; dsDNA, one strand shown

The target of one test is T1, ERF (Homo sapiens, UniProt P50548 1-548).
T1 sequence: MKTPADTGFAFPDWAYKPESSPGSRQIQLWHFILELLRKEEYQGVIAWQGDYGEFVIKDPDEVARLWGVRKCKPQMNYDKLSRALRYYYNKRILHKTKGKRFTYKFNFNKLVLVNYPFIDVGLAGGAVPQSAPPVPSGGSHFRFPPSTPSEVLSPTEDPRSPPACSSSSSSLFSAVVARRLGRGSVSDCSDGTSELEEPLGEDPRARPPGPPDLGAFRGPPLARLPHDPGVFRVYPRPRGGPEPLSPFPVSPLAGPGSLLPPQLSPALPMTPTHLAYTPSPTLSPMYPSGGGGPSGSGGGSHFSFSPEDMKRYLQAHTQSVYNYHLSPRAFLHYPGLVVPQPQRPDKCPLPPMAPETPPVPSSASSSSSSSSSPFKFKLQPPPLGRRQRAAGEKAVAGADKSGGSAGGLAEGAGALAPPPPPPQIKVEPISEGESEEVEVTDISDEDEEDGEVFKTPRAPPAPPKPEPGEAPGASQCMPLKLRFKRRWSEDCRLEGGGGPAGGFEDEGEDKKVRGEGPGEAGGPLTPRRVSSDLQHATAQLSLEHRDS
The method in brief: (§1)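 Each value of binding signal is a hexamer's read frequency for a factor divided by the same hexamer's frequency in the tag-only sample. Barcoded, bead-captured GST fusions of human transcription factors made in yeast were pooled with that sample and incubated with 200 nmole of a random double-stranded 16-mer DNA library in Tris/NaCl/DTT/glycerol buffer at room temperature for 30 min. Washing, 0.1% formaldehyde crosslinking, proximity ligation, PCR and Illumina NextSeq500 sequencing followed.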

The target in a further test is T2, ETV3L (Homo sapiens, UniProt Q6ZN32 1-361).
T2 sequence: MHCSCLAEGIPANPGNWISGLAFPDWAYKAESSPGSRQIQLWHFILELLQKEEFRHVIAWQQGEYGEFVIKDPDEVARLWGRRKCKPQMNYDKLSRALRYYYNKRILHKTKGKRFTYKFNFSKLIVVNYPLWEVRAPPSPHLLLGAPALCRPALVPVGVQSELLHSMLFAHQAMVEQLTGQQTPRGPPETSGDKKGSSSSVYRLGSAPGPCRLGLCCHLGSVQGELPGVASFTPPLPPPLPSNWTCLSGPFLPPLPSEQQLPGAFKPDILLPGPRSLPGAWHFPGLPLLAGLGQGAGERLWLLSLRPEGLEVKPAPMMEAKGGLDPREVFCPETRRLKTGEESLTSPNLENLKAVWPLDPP
The gist of the method:
as §1

The next test has as its target T3, ETS2 (Homo sapiens, UniProt P15036 1-469).
T3 sequence: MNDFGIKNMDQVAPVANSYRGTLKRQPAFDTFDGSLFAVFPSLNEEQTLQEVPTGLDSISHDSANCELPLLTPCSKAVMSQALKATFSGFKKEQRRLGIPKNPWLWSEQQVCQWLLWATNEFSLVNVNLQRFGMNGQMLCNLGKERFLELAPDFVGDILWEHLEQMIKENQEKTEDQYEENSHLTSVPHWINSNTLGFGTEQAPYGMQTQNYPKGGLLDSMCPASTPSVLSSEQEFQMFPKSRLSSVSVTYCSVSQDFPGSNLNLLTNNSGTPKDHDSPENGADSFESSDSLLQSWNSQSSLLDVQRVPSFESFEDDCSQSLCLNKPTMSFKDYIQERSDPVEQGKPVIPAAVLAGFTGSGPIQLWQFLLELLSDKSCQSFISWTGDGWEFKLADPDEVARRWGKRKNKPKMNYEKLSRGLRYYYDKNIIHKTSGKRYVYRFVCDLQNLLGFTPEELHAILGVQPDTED
The method in brief: as §1

The target of a further test is T4, SPDEF (Homo sapiens, UniProt O95238 1-335).
T4 sequence: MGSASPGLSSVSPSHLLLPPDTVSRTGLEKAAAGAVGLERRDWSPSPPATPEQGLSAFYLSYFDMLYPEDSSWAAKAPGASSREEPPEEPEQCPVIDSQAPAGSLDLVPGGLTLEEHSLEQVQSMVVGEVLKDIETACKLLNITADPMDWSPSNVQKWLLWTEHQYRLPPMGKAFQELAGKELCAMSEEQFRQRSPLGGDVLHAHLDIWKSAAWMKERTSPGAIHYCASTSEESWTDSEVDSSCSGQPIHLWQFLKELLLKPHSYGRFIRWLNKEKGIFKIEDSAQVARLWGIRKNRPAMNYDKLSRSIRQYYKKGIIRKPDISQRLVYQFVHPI
The method in brief: as §1

The target of a further test is T5, ETV7 (Homo sapiens, UniProt Q9Y603 1-341).
T5 sequence: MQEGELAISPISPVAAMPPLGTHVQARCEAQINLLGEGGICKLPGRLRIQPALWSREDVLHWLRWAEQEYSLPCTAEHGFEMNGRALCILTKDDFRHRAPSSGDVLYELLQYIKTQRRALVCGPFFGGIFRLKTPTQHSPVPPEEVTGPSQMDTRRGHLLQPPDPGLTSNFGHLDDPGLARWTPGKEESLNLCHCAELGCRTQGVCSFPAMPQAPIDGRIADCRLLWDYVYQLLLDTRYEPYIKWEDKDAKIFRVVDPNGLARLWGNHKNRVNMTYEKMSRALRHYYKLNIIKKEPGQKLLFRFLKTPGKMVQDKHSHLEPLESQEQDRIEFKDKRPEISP
The gist of the method:
as §1

The next test concerns the target T6, ELF5 (Homo sapiens, UniProt Q9UKW6-2 1-255).
T6 sequence: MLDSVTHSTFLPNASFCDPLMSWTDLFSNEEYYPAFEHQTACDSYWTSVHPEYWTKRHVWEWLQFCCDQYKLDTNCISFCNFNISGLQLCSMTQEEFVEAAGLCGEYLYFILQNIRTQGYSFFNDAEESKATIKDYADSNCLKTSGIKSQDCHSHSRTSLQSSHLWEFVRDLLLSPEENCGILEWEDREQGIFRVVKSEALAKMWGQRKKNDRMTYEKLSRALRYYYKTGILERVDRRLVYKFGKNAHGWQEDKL
The method in brief: as §1

In another test the target is T7, ETV3 (Homo sapiens, UniProt P41162-2 1-143).
T7 sequence: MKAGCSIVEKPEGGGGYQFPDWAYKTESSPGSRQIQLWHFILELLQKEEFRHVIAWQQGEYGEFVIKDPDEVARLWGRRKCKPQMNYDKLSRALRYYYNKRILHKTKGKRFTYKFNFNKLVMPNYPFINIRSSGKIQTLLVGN
The gist of the method: as §1

For another test, the target named is ETV6 (Homo sapiens, UniProt P41212 1-452). The method in brief: as §1
Sequence of ETV6 (P41212 whole entry): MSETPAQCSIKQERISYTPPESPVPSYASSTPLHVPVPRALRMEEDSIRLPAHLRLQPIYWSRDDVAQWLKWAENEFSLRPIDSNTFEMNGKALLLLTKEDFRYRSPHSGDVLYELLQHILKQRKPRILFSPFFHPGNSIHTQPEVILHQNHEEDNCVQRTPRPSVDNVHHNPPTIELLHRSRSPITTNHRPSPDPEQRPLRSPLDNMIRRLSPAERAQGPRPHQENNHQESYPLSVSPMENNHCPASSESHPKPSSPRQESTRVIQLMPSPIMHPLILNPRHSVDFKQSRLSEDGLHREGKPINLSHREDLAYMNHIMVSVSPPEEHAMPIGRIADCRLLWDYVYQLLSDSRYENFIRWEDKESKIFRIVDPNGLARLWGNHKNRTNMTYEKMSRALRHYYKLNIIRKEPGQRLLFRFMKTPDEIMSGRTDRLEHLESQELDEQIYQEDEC

Take CAAACT: the binding signal was 1.23 fold enrichment (6-mer frequency, TF over GST control) with ERF; 1.14 fold enrichment (6-mer frequency, TF over GST control) with ETV3L; 1.21 fold enrichment (6-mer frequency, TF over GST control) in the test with ETS2; 1.16 fold enrichment (6-mer frequency, TF over GST control) with SPDEF; 1.15 fold enrichment (6-mer frequency, TF over GST control) with ETV7; 1.18 fold enrichment (6-mer frequency, TF over GST control) in the test with ELF5. The binding signal with ETV3 was 1.13 fold enrichment (6-mer frequency, TF over GST control); in the test with ETV6, 1.21 fold enrichment (6-mer frequency, TF over GST control).
In the case of TTGCAG, the binding signal with ERF was 1.24 fold enrichment (6-mer frequency, TF over GST control); with ETV3L, 1.11 fold enrichment (6-mer frequency, TF over GST control); with ETS2, 1.19 fold enrichment (6-mer frequency, TF over GST control); with SPDEF, 1.14 fold enrichment (6-mer frequency, TF over GST control); in the test with ETV7 it was 1.13 fold enrichment (6-mer frequency, TF over GST control); with ELF5 it was 1.08 fold enrichment (6-mer frequency, TF over GST control). Moreover, the binding signal in the test with ETV3 was 1.1 fold enrichment (6-mer frequency, TF over GST control); in the test with ETV6, 1.12 fold enrichment (6-mer frequency, TF over GST control).
Consider CATCTG, for which the binding signal with ERF is 1.35 fold enrichment (6-mer frequency, TF over GST control); with ETV3L, 1.23 fold enrichment (6-mer frequency, TF over GST control); with ETS2, 1.24 fold enrichment (6-mer frequency, TF over GST control); with SPDEF, 1.23 fold enrichment (6-mer frequency, TF over GST control); with ETV7, 1.33 fold enrichment (6-mer frequency, TF over GST control); with ELF5, 1.23 fold enrichment (6-mer frequency, TF over GST control). Moreover, the binding signal with ETV3 was 1.17 fold enrichment (6-mer frequency, TF over GST control); with ETV6 it was 1.11 fold enrichment (6-mer frequency, TF over GST control).
For GCTCGT, the binding signal was 1.2 fold enrichment (6-mer frequency, TF over GST control) with ERF; 1.23 fold enrichment (6-mer frequency, TF over GST control) with ETV3L; 1.12 fold enrichment (6-mer frequency, TF over GST control) with ETS2; 1.15 fold enrichment (6-mer frequency, TF over GST control) with SPDEF; 1.11 fold enrichment (6-mer frequency, TF over GST control) with ETV7; 1.1 fold enrichment (6-mer frequency, TF over GST control) with ELF5. The binding signal was 1.15 fold enrichment (6-mer frequency, TF over GST control) with ETV3 and 1.16 fold enrichment (6-mer frequency, TF over GST control) with ETV6.
TGATAT: the binding signal with ERF was 1.02 fold enrichment (6-mer frequency, TF over GST control); with ETV3L, 1.09 fold enrichment (6-mer frequency, TF over GST control); in the test with ETS2 it was 1.12 fold enrichment (6-mer frequency, TF over GST control); with SPDEF, 1.18 fold enrichment (6-mer frequency, TF over GST control); in the test with ETV7, 1.03 fold enrichment (6-mer frequency, TF over GST control); in the test with ELF5, 1.09 fold enrichment (6-mer frequency, TF over GST control). The binding signal is 1.15 fold enrichment (6-mer frequency, TF over GST control) with ETV3 and 1.06 fold enrichment (6-mer frequency, TF over GST control) with ETV6.
Consider GCACCC, for which the binding signal with ERF is 1.21 fold enrichment (6-mer frequency, TF over GST control); with ETV3L, 1.23 fold enrichment (6-mer frequency, TF over GST control); with ETS2 it was 1.16 fold enrichment (6-mer frequency, TF over GST control); in the test with SPDEF, 1.17 fold enrichment (6-mer frequency, TF over GST control); with ETV7, 1.12 fold enrichment (6-mer frequency, TF over GST control); with ELF5 it was 1.17 fold enrichment (6-mer frequency, TF over GST control). Also, the binding signal with ETV3 was 1.24 fold enrichment (6-mer frequency, TF over GST control); with ETV6, 1.09 fold enrichment (6-mer frequency, TF over GST control).
On to TGCCTT, for which the binding signal is 1.24 fold enrichment (6-mer frequency, TF over GST control) in the test with ERF; 1.52 fold enrichment (6-mer frequency, TF over GST control) with ETV3L; 1.38 fold enrichment (6-mer frequency, TF over GST control) with ETS2; 1.32 fold enrichment (6-mer frequency, TF over GST control) with SPDEF; 1.28 fold enrichment (6-mer frequency, TF over GST control) with ETV7; 1.39 fold enrichment (6-mer frequency, TF over GST control) with ELF5. The binding signal in the test with ETV3 was 1.31 fold enrichment (6-mer frequency, TF over GST control); in the test with ETV6 it was 1.23 fold enrichment (6-mer frequency, TF over GST control).
As for CTGTCC, the binding signal with ERF was 1.28 fold enrichment (6-mer frequency, TF over GST control); in the test with ETV3L, 1.13 fold enrichment (6-mer frequency, TF over GST control); with ETS2 it was 1.33 fold enrichment (6-mer frequency, TF over GST control); with SPDEF, 1.27 fold enrichment (6-mer frequency, TF over GST control); with ETV7, 1.28 fold enrichment (6-mer frequency, TF over GST control); in the test with ELF5, 1.3 fold enrichment (6-mer frequency, TF over GST control). In addition, the binding signal with ETV3 is 1.14 fold enrichment (6-mer frequency, TF over GST control); with ETV6, 1.26 fold enrichment (6-mer frequency, TF over GST control).
Regarding TTTCCT, the binding signal with ERF was 2.28 fold enrichment (6-mer frequency, TF over GST control); in the test with ETV3L it was 2.43 fold enrichment (6-mer frequency, TF over GST control); with ETS2, 2.44 fold enrichment (6-mer frequency, TF over GST control); in the test with SPDEF, 2.34 fold enrichment (6-mer frequency, TF over GST control); in the test with ETV7, 2.31 fold enrichment (6-mer frequency, TF over GST control); with ELF5, 4.16 fold enrichment (6-mer frequency, TF over GST control). For the same sequence, the binding signal with ETV3 is 2.73 fold enrichment (6-mer frequency, TF over GST control); with ETV6, 2.86 fold enrichment (6-mer frequency, TF over GST control).

Values taken from publication PMC7862700, “An all-to-all approach to the identification of sequence-specific readers for epigenetic DNA modifications on cytosine”.
